Source: PubChem (National Center for Advancing Translational Sciences (NCATS))
Hits are enriched below; roughly 12% of the tested compounds scored in any of these assays.
PI5P4K alpha inh = PI5P4K alpha (human) kinase inhibition; PI5P4Kalpha enzyme, ADP-Glo luminescence, 60 min; hits give low values; max response, %; actives 1.2% (n = 330,000); AID 652105; active = max response of -50% or lower; inconclusive = between -30% and -50%; inactive = -30% or higher; also: value at the top dose of about 77 µM
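ADP-Glo luminescence end-point after a 60 min room-temperature kinase reaction. PI5P4Kalpha and substrate in HEPES pH 7.4 buffer with EGTA, 0.1% CHAPS and 5% DMSO; ATP at 5 microM final.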
BAZ2B block = BAZ2B (human) inhibition; Q9UIF8; AlphaScreen BAZ2B-H3K14Ac peptide displacement; Potency, µM (highest dose often 114 µM), hits mostly inhibitors; actives 4.4% (n = 360,000); AID 504333; also: nearly all actives have a fitted effect of over 60% in size
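BAZ2B 50 nM plus b-H3(5-23)K14Ac 50 nM, PBS pH 7.4/0.01% Tween-20, 30 min RT; compound added (max 110 uM), 30 min RT; streptavidin donor/Ni-chelate acceptor beads 10 ug/mL final, 20 min dark; AlphaScreen read.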
PLK1 PBD inh = inhibitors of human PLK1 polo-box domain binding | P53350 | actives 2.8% (n = 360,000) | Plk1 PBD binding of FITC phosphopeptide, fluorescence polarization | Potency, µM, hits mostly inhibitors | AID 720504; also: series mostly up to about 57 µM; nearly all actives have a fitted effect of over 65% in size
HP1b binding inh = inhibitors of HP1-beta chromodomain binding to methylated histone tails; actives 0.56% (n = 390,000); AID 540317; AlphaScreen HP1-beta / biotin-H3K9me3 peptide binding; Potency, µM (top dose mostly 114 µM), hits mostly inhibitors; P83916; also: nearly all actives have a fitted effect of over 70% in size
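Compound inhibition of the preformed complex between 50 nM HP1-beta and 50 nM biotinylated H3K9me3 peptide was read by AlphaScreen. Buffer was PBS pH 7.4 with 0.01% Tween-20. Incubations ran 30 min at room temperature, with 10 ug/mL donor/acceptor beads.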
JMJD2A Tudor = blocks the human JMJD2A Tudor domain | AlphaScreen JMJD2A-Tudor / H3K4me3 peptide binding | actives 4.4% (n = 390,000) | Potency, µM (top dose mostly 114 µM), usual class: inhibitors | O75164; also: nearly all actives have a fitted effect of over 50% in size
Target sequence (O75164 whole entry, looked up, the tested form may be a part): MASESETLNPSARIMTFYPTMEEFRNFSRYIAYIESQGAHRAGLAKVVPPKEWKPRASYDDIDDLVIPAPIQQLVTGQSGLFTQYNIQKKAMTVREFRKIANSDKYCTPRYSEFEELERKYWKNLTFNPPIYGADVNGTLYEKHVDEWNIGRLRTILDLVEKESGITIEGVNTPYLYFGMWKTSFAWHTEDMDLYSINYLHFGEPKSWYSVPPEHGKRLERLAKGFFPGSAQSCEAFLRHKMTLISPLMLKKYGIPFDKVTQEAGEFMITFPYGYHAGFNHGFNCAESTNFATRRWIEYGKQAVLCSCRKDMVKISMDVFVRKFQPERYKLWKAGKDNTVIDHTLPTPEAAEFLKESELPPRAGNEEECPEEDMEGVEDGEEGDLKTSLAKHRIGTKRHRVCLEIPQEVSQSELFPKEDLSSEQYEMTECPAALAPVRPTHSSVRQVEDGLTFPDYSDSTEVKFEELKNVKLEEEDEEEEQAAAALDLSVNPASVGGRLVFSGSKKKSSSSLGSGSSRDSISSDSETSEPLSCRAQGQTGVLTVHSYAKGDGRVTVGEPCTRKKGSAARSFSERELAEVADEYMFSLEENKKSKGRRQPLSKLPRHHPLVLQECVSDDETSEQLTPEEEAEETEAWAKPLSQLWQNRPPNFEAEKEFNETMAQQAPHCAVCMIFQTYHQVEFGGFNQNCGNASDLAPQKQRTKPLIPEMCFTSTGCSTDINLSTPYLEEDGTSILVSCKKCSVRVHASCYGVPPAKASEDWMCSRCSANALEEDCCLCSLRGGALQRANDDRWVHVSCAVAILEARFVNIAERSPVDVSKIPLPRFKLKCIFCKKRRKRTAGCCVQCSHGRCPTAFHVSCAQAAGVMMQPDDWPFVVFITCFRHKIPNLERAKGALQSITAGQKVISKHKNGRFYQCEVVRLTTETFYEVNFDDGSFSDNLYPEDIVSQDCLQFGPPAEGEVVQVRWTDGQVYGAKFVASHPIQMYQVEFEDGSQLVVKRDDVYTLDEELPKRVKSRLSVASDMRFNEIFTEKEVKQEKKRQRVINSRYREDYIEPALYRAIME
G9a inh = G9a (human) methyltransferase inhibition; Q96KQ7; AID 504332; actives 8.8% (n = 350,000); G9a H3K9 monomethylation, AlphaScreen, 2 h; Potency, µM (doses to about 102 µM), most hits filed as inhibitors; also: nearly all actives have a fitted effect of over 75% in size
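Compounds were preincubated with 20 nM G9a for 15 min, after which biotinylated H3K9 peptide (500 nM) and SAM (20 uM) started a 2 h room-temperature reaction. Monomethylated product was quantified by antibody-based AlphaScreen chemiluminescence.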
Large screens that a line does not name were inactive. Unless noted, calls follow the shape of the dose curve; as a rule, active = well fitted curve in the direction sought with a large enough effect; inconclusive = small, poorly fitted or top-dose-only effect, or another doubt; inactive = no such curve, though single readings can be large; an effect the other way counts as inactive or inconclusive.

O=c1[nH]c2c(s1)C(c1ccco1)C1C3CCC(C3)C1S2 (stereo not drawn)	PI5P4K alpha inh inconclusive, BAZ2B block 50µM, PLK1 PBD inh inconclusive, JMJD2A Tudor inconclusive, G9a inh 7.9µM
CCCCn1c(O)c(N=NC(=O)c2ccco2)c2ccccc21	BAZ2B block inconclusive, PLK1 PBD inh 18.9µM, HP1b binding inh inconclusive, JMJD2A Tudor inconclusive
S=C(Nc1ccc(CN2CCCCC2)cc1)Nc1cccc(Cl)c1Cl	PLK1 PBD inh inconclusive, JMJD2A Tudor inconclusive, G9a inh 40µM
CCOC(=O)c1c(N)sc2c1CCC1C(=O)N(C3CCCCC3)C(=O)C21 (stereo not drawn)	PLK1 PBD inh 19µM, G9a inh inconclusive
O=C(NC(=S)NNC(=O)c1cccs1)c1ccccc1	G9a inh 8.91µM
COc1ccc(C(=O)Nc2cccc(-c3cn4ccsc4n3)c2)cc1OC	none (no result: PI5P4K alpha inh, PLK1 PBD inh)
COc1ccccc1C(=O)NNC(=O)C(=O)NC(C)(C)C	BAZ2B block 89µM
Cc1ccc(OCC(=O)Nc2nonc2-c2ccc(Br)cc2)cc1C	none (no result: PI5P4K alpha inh, PLK1 PBD inh)
Cc1cc(C)cc(N2C(=O)CSC23C(=O)N(CC(=O)Nc2ccc(F)cc2F)c2ccccc23)c1 (stereo not drawn)	none (no result: PI5P4K alpha inh, PLK1 PBD inh)
COc1ccccc1N/N=C/c1ccc2c(c1)OCO2	BAZ2B block inconclusive, JMJD2A Tudor inconclusive, G9a inh 7.08µM
Oc1[nH]c2ccc(Br)cc2c1N=NC(=S)Nc1ccc(F)cc1	BAZ2B block inconclusive, HP1b binding inh inconclusive
CC(CNC(=O)c1ccc(Cn2c(SCc3ccccc3)nc3cccnc32)cc1)c1ccccc1 (stereo not drawn)	none (no result: PI5P4K alpha inh, PLK1 PBD inh)
Cc1ccc(C)c(N2CCN(c3ccc(N4C(=O)COCC4=O)cc3[N+](=O)[O-])CC2)c1	none
CC1CCN(CCOc2ccc(C(=O)c3ccccc3)cc2)CC1	BAZ2B block inconclusive, JMJD2A Tudor inconclusive, G9a inh 7.1µM
CC(=O)c1ccc(Nc2nc(=O)c3cccnc3s2)cc1	G9a inh inconclusive
Cc1ccc(Nc2nc(=O)c3cccnc3s2)c(Br)c1	G9a inh 14µM
CCCCN(C(=O)C1CC(=O)N(CCc2ccc(OC)c(OC)c2)C1)c1c(N)n(CCCC)c(=O)[nH]c1=O (stereo not drawn)	G9a inh 16µM
CCCN1CCCc2cc(CN(CCCN3CCOCC3)C(=O)Nc3ccc(CC)cc3)ccc21	BAZ2B block 8.91µM, HP1b binding inh inconclusive, JMJD2A Tudor inconclusive, G9a inh 12.6µM (no result: PI5P4K alpha inh, PLK1 PBD inh)
COc1ccc2c(-c3ccc(S(N)(=O)=O)cc3)c(-c3ccc(S(C)(=O)=O)cc3)sc2c1	none (no result: BAZ2B block, G9a inh)
CCOC(=O)C1=C(COC(=O)CCOc2ccccc2)NC(=O)NC1C (stereo not drawn)	JMJD2A Tudor 100µM
Cc1cccc(NS(=O)(=O)c2ccc(Br)s2)n1	G9a inh inconclusive (no result: PI5P4K alpha inh)
CCOCCCNC(=O)/C(C#N)=C/c1cc(Br)c(O)c(Br)c1	PI5P4K alpha inh -101, PLK1 PBD inh 21µM
N#CC1=C(SCC(=O)Nc2ccccc2)NC(=O)CC1c1ccco1 (stereo not drawn)	JMJD2A Tudor inconclusive (no result: PI5P4K alpha inh, BAZ2B block, G9a inh)
Nc1nc(NC(=O)c2ccccc2)nn1-c1ccccc1	BAZ2B block inconclusive
O=C(Nc1ccc(Cl)c(Cl)c1)N(CCCN1CCOCC1)Cc1cccnc1	none
O=C(/C=C/C=C/c1ccccc1)c1ccco1	BAZ2B block inconclusive, G9a inh 50.1µM
Cc1ccc(NC(=O)CCn2cccc2)cc1C	BAZ2B block inconclusive, JMJD2A Tudor inconclusive, G9a inh 50µM (no result: PI5P4K alpha inh)
O=C(N/N=C/c1c(O)ccc2ccccc12)c1cccnc1	JMJD2A Tudor 50.1µM
O=C(O)CCc1ccc(-c2ccc(F)cc2)n1CCC(=O)O	G9a inh 11µM (no result: PI5P4K alpha inh)
O=C(c1cccs1)c1coc2ccc(O)c(CN(CCO)CCO)c12	G9a inh 40µM (no result: PI5P4K alpha inh)
Cc1ccc2c(c1)C(O)(CC(=O)c1ccc(C)s1)C(=O)N2 (stereo not drawn)	PLK1 PBD inh inconclusive
O=C(NNC(=O)c1cccc(Cl)c1)NNC(=O)c1cccc(Cl)c1	none (no result: BAZ2B block, G9a inh)
O=C(NNC(=O)c1ccc(NC(=O)c2ccccc2)cc1)c1ccc(F)cc1	G9a inh inconclusive
CC(C)Cn1c(=O)c2sccc2n2c(CCCC(=O)NC3CCCCC3)nnc12	none (no result: PI5P4K alpha inh, PLK1 PBD inh)
COC(=O)c1cc(=O)nc(NN=C2c3ccccc3-c3ccccc32)s1	PLK1 PBD inh 30µM (no result: BAZ2B block, HP1b binding inh, JMJD2A Tudor, G9a inh)
CC(C)(C)C(=O)NCCn1ccc2ccccc21	none
O=C(NCCc1ccccc1)C(=O)NCC(c1cccs1)S(=O)(=O)c1cccs1 (stereo not drawn)	G9a inh inconclusive (no result: PI5P4K alpha inh, PLK1 PBD inh)
S=c1[nH]nc(-c2cccnc2)n1-c1ccccc1	JMJD2A Tudor 7.9µM, G9a inh 1.6µM (no result: PI5P4K alpha inh)
COc1ccc(-c2cc(C)nc3c(-c4ccc(OC)c(OC)c4)c(C)nn23)cc1	BAZ2B block 20µM, JMJD2A Tudor 28µM, G9a inh 14µM (no result: PI5P4K alpha inh, PLK1 PBD inh)
COc1cc2c(cc1OC)C1=C(C#N)CCC(=NC(=O)c3ccco3)N1CC2	none
COc1cccc2c1cc1c(=O)n(CC(=O)NCc3ccc(N(C)C)cc3)nc(C)n12	none (no result: PI5P4K alpha inh, PLK1 PBD inh)
